This is a sample that favours compounds with a hit; in the whole collection about 4.2% have one here.
NALP3 yeast inh = NALP3 inflammasome inhibitors in reconstituted yeast, primary screen, luminescence, uHTS | 330,000 compounds, 0.39% hits | Yeast reconstituted NLRP3/ASC/caspase-1, beta-gal luminescence, 24 h | inhibition, % at 10 µM;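 active means inhibition of 50% or more; inactive means inhibition below 50%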
TIM10 inh = growth inhibitors of isogenic TIM10 control yeast, primary screen, counter-screen for tim10-1 yeast inhibitor project, luminescence, uHTS. inhibition, % at 10 µM. 330,000 compounds, 1.4% hits. S. cerevisiae TIM10 strain growth, BacTiter-Glo luminescence, 24 h;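 active means inhibition of 40% or more at the single tested concentration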;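 further: wild-type TIM10 isogenic control strain grown at permissive 25 °C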
V-ATPase pHluor = regulators of yeast V-ATPase proton pumping, primary screen, pHLuorin cytosolic pH fluorescence | AID 504577, 2011 | response, % at 10 µM | 350,000 compounds, 0.37% hits | S. cerevisiae; in the data active means response mostly above about 7.3%, no sharp cut-off; inactive means mostly below about 5.4%; further: actives read high
tim23-1 inh = growth inhibitors of tim23-1 mutant yeast, primary screen, luminescence, uHTS. S. cerevisiae tim23-1 growth, BacTiter-Glo luminescence, 24 h. inhibition, % at 20 µM. 330,000 compounds, 1.3% hits. AID 463212, 2010;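 active means growth inhibition of the mutant yeast at or above 50%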;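 further: temperature-sensitive mutant grown at 25 °C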
tim10-1 inh = growth inhibitors of tim10-1 mutant yeast, primary screen, luminescence, uHTS; S. cerevisiae tim10-1 ts strain growth, BacTiter-Glo, 24 h; inhibition, % at 20 µM; 330,000 compounds, 2.2% hits;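 active means inhibition of at least 40%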;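 further: mutant grown at 25 °C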
NALP1 inh = NALP1 inflammasome inhibitors in reconstituted yeast, colorimetric, S. cerevisiae, triplicate retest. S. cerevisiae NALP1/ASC/caspase-1 growth, X-gal OD620, 72 h. inhibition, % at 10 µM. 280,000 compounds, 0.61% hits; in the data active means inhibition mostly above about 24%, no sharp cut-off; inactive means mostly below about 32%
tim10-1 conf = growth inhibitors of tim10-1 mutant yeast, confirmation, single concentration, luminescence, S. cerevisiae; inhibition, % at 20 µM; shares compounds with tim10-1 inh; S. cerevisiae tim10-1 ts strain growth, BacTiter-Glo, 24 h; 7,400 compounds, 56% hits;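 active means inhibition of yeast growth at or above a set limit in either of two repeat tests at 20 µM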;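 further: tim10-1 mutant grown at permissive 25 °C to find synthetic lethal compounds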
TIM10 conf = growth inhibitors of wild-type TIM10 yeast, confirmation, counter-screen for tim10-1 synthetic lethality project, single concentration, luminescence, S. cerevisiae; shares compounds with TIM10 inh; S. cerevisiae tim10 strain growth, BacTiter-Glo luminescence, 24 h; inhibition, % at 10 µM; 4,600 compounds, 63% hits; AID 463215, 2010;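 active means inhibition of yeast growth at or above a set limit in either of two replicates at 10 µM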; further: this counterscreen used the strain with wild-type TIM10
tim23-1 conf = tim23-1 mutant yeast growth inhibitors, confirmation, luminescence, single concentration | shares compounds with tim23-1 inh | S. cerevisiae tim23-1 growth, BacTiter-Glo luminescence, 24 h | inhibition, % at 20 µM | 4,400 compounds, 83% hits | AID 463218, 2010;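 active means inhibition above about 39% in either of two replicate wells at 20 µM, limit read from the data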;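 further: temperature-sensitive tim23-1 mutant grown at 25 °C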
Large screens that a line does not name were inactive (follow-up assays come after a bar, where shown).

COc1ccc(NC(=O)/C(C#N)=C/c2c(C)nn(-c3ccc(F)cc3)c2Cl)cc1OC	TIM10 inh 48.9, tim10-1 inh 50.8 | tim10-1 conf 45.2 | TIM10 conf 42.1
Cc1cc(O)c2c(c1)CC1C3CCC4CC(=O)CCC4(C)C3CC(=O)C21C (centres undefined)	none (no result: NALP3 yeast inh, TIM10 inh, tim23-1 inh, tim10-1 inh, NALP1 inh)
Cc1ccc(/C(N)=N/OC(=O)c2ccc(F)cc2)cc1	TIM10 inh 66.6, tim23-1 inh 67.6, tim10-1 inh 58.7 | tim10-1 conf 54.8 | TIM10 conf 68.8 | tim23-1 conf 65.0
Cc1cc(C)c(S(=O)(=O)c2cccc(Br)c2C)c(Cl)n1	none (no result: NALP3 yeast inh, TIM10 inh, tim23-1 inh, tim10-1 inh)
O=c1oc(-c2ccccc2Br)nc2ccccc12	tim23-1 inh 59, tim10-1 inh 49 | tim10-1 conf 40 | tim23-1 conf 71
CC(C)Cn1c(=O)c2c(nc3n2CC(C)CN3Cc2ccccc2)n(C)c1=O (centres undefined)	tim10-1 inh 40 | tim10-1 conf inactive
CCOC(=O)CCc1c(C)nc(-n2[nH]c(C)c(CCO)c2=O)[nH]c1=O	none
O=C(c1ccccc1)N1CCN(c2ccc([N+](=O)[O-])cc2-n2cccc2)CC1	none (no result: NALP1 inh)
O=[N+]([O-])c1cnc(Sc2ccncn2)s1	TIM10 inh 82, tim23-1 inh 68, tim10-1 inh 47 | tim10-1 conf 49 | TIM10 conf 95 | tim23-1 conf 53
CC(=O)C1=C(C)NC(SCC(=O)c2ccc(Cl)cc2Cl)=C(C#N)C1c1ccco1 (centres undefined)	tim23-1 inh 53, tim10-1 inh 55 | tim10-1 conf 43 | tim23-1 conf 50
COC(=O)C1=C(C)N(c2ccc(Cl)c(Cl)c2)C(=O)C1	TIM10 inh 43.4, tim23-1 inh 59.0, tim10-1 inh 45.9 | tim10-1 conf 47.1 | TIM10 conf 38.8 | tim23-1 conf 50.4
O=C(CSc1ccccn1)N1CCN(c2ccccc2)CC1	none
CCS(=O)(=O)n1nc(-c2ccc(Cl)cc2)nc1SCc1ccccc1	tim23-1 inh 62, tim10-1 inh 40 (no result: V-ATPase pHluor) | tim10-1 conf inactive | tim23-1 conf 57
CC(=O)N(Cc1ccc(F)cc1)C1=C(NCCc2ccccc2)C(=O)c2ccccc2C1=O	TIM10 inh 45.0, tim10-1 inh 40.7 | tim10-1 conf inactive | TIM10 conf 30.9
Cc1c(Cc2ccccc2)c(NCCN(C)C)n2c(nc3ccccc32)c1C#N	TIM10 inh 69, tim23-1 inh 58, tim10-1 inh 48 | tim10-1 conf 57 | TIM10 conf 80 | tim23-1 conf 69
COC1(C)CC2C(CC1OC(=O)c1cc([N+](=O)[O-])cc([N+](=O)[O-])c1)C2(C)C (centres undefined)	TIM10 inh 63, tim23-1 inh 65, tim10-1 inh 60 | tim10-1 conf 61 | TIM10 conf 62 | tim23-1 conf 68
O=C(c1ccc2c(c1)N(Cc1ccccc1)CCS2)N1CCCCC1	tim10-1 inh 43 | tim10-1 conf inactive
N/C(Cc1ccc([N+](=O)[O-])cc1)=N\OC(=O)c1ccccc1F	TIM10 inh 64.1, tim23-1 inh 58.9, tim10-1 inh 71.7 | tim10-1 conf 71.5 | TIM10 conf 52.3 | tim23-1 conf 54.2
COc1ccc([N+](=O)[O-])cc1N(CC(=O)Nc1ccccc1C(=O)NC(C)C)S(C)(=O)=O	none
CC(NC(=O)COC(=O)CN1C(=O)c2ccccc2C1=O)c1ccccc1 (centres undefined)	none (no result: NALP1 inh)
Cc1cccc(NC(=O)CSCC(=O)NNC(=O)c2ccoc2C)c1	none
O=C(/C=C\c1ccccc1OC(=O)c1ccccc1F)c1cc2ccccc2o1	TIM10 inh 48.5, tim23-1 inh 58.7, tim10-1 inh 54.7 | tim10-1 conf 34.5 | TIM10 conf inactive | tim23-1 conf 49.9
CC(C)c1ccc(C(O)P(=O)(OC2CCCCC2)OC2CCCCC2)cc1 (centres undefined)	tim23-1 inh 57.6, tim10-1 inh 43.9 | tim10-1 conf inactive | tim23-1 conf 46.0
CCOc1ccc2nc(NC(=O)c3ccoc3C)sc2c1	TIM10 inh 67.7, tim23-1 inh 80.2, tim10-1 inh 75.5 | tim10-1 conf 76.1 | TIM10 conf 68.8 | tim23-1 conf 84.8
COC1=C(C)C(O)=C(C(=O)/C=C/c2ccccc2)C(=O)C1(C)C	tim23-1 inh 57, tim10-1 inh 44 | tim10-1 conf inactive | tim23-1 conf 48
O=C(Nc1cccnc1)c1cc2cc(Br)ccc2o1	none
O=C(COC(=O)c1ccc([N+](=O)[O-])cc1Cl)Nc1cccnc1Cl	none (no result: NALP1 inh)
Cc1nc2c(ccc3nc(NC(=O)Cc4cccc5ccccc45)sc32)s1	tim23-1 inh 59.7, tim10-1 inh 55.4 | tim10-1 conf 36.8 | tim23-1 conf 64.3
O=C(CCNC(=O)c1ccc(Cl)cc1)NCc1ccco1	none (no result: NALP1 inh)
Cc1cccc(NS(=O)(=O)c2cccc(C(=O)NCCCN3CCOCC3)c2)c1	none (no result: NALP1 inh)
Cc1cc(C)c(C(=O)CC(=O)c2ccccc2Cl)c(O)c1	tim23-1 inh 65.0, tim10-1 inh 47.9 | tim10-1 conf 36.4 | tim23-1 conf 76.2
N/C(=N\OC(=O)c1ccc(F)cc1)c1ccccc1	TIM10 inh 62.9, tim23-1 inh 72.8, tim10-1 inh 67.8 | tim10-1 conf 64.0 | TIM10 conf 60.8 | tim23-1 conf 76.2
COc1cc(OC)cc(-c2nc3ccccc3c(=O)n2OC(=O)c2ccc(Br)cc2)c1	TIM10 inh 61.5, tim23-1 inh 58.1, tim10-1 inh 48.9 | tim10-1 conf 38.3 | TIM10 conf 34.5 | tim23-1 conf 72.0
CCOC(=O)C(=CNc1ccc(N2CCCCC2)c(S(=O)(=O)Nc2ccccc2OC)c1)C(=O)OCC	none (no result: NALP3 yeast inh, TIM10 inh, tim23-1 inh, tim10-1 inh, NALP1 inh)
COc1ccc(-c2cc(-c3cc(C)ccc3O)[nH]n2)cc1	TIM10 inh 51, tim23-1 inh 69, tim10-1 inh 52 | tim10-1 conf 45 | TIM10 conf 45 | tim23-1 conf inactive
Cc1ccc(N(C)C(=O)CN(C)S(=O)(=O)c2ccc3c(c2)n(C)c(=O)c(=O)n3C)cc1	none

Screening data as filed in PubChem.
